Measured values from PubChem BioAssay AID651642 (Sanford-Burnham Center for Chemical Genomics, 2012).
The source made the active and inactive calls.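 How the source made its calls: active means average half-effect concentration of 10 µM or less in every one of the four cell panels; inactive means the rest.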

What follows are molecules tested on H9c2 (assay: protection of cardiomyocytes from stress damage, SAR follow-up, cell-based, panel, H9c2 and HL-1, H2O2, 2-deoxyglucose, ATP luminescence (AID 651642)). Conditions: H9c2/HL-1 cardiomyocyte 2-deoxyglucose damage, mean of runs, with 2-deoxyglucose.

Row | Structure (SMILES) | outcome
1 | COc1cc(-c2cc(C(=O)NCC(=O)Nc3cccc(C(C)=O)c3)c3cc(F)ccc3n2)cc(OC)c1OC | active
2 | CCOC(=O)c1cccc(NC(=O)CNC(=O)c2cc(-c3cc(OC)c(OC)c(OC)c3)nc3ccc(F)cc23)c1 | active
3 | COc1cc(-c2cc(C(=O)Nc3cccc(C(=O)NCc4ccccc4)c3)c3ccccc3n2)cc(OC)c1OC | active
4 | COc1cccc(CNC(=O)CNC(=O)c2cc(-c3cc(OC)c(OC)c(OC)c3)nc3ccccc23)c1 | inactive
5 | CCOC(=O)c1cccc(NC(=O)c2cc(-c3cc(OC)c(OC)c(OC)c3)nc3ccc(OC)cc23)c1 | inactive
6 | COc1ccc2c(c1OC)C(=O)N1c3ccccc3C(=O)N(Cc3cccc(Br)c3)C21 (configuration not stated) | inactive
7 | COc1cc(-c2cc(C(=O)Nc3cccc(C(C)=O)c3)c3cc(F)ccc3n2)cc(OC)c1OC | inactive
8 | COc1cc(-c2cc(C(=O)Nc3cccc(C(=O)N(C)C)c3)c3ccccc3n2)cc(OC)c1OC | inactive
9 | COc1cc(-c2cc(C(=O)NCC(=O)Nc3ccc(C(C)=O)cc3)c3cc(C)ccc3n2)cc(OC)c1OC | active
10 | CCOC(=O)c1cccc(NC(=O)c2cc(-c3cc(OC)c(OC)c(OC)c3)nc3ccccc23)c1 | inactive
11 | COc1ccc2c(c1OC)C(=O)N1c3ccccc3C(=O)N(Cc3cccc(Cl)c3Cl)C21 (configuration not stated) | active
12 | COc1ccc2c(c1OC)C(=O)N1c3ccccc3C(=O)N(Cc3ccccc3)C21 (configuration not stated) | inactive
13 | COc1cc(-c2cc(C(=O)Nc3cccc(C(=O)O)c3)c3ccccc3n2)cc(OC)c1OC | inactive
14 | COc1cc(-c2cc(C(=O)NCC(=O)Nc3ccc(C(C)=O)cc3)c3ccccc3n2)cc(OC)c1OC | inactive
15 | COc1ccc2c(c1OC)C(=O)N1c3ccccc3C(=O)N(Cc3ccccc3Cl)C21 (configuration not stated) | inactive
16 | COc1ccccc1CN1C(=O)c2ccccc2N2C(=O)c3c(ccc(OC)c3OC)C12 (configuration not stated) | inactive

Row | Structure (SMILES) | outcome
17 | COc1cc(-c2cc(C(=O)NCC(=O)Nc3cccc(C(C)=O)c3)c3cccc(Cl)c3n2)cc(OC)c1OC | inactive
18 | COc1cc(-c2cc(C(=O)NCC(=O)Nc3cccc(C(C)=O)c3)c3ccccc3n2)cc(OC)c1OC | active
19 | COc1cc(-c2cc(C(=O)NCC(=O)O)c3ccccc3n2)cc(OC)c1OC | inactive
20 | CCOC(=O)c1cccc(NC(=O)c2cc(-c3cc(OC)c(OC)c(OC)c3)nc3cc(Cl)ccc23)c1 | inactive
21 | COc1ccc2c(c1OC)C(=O)N1c3ccccc3C(=O)N(Cc3ccccc3C)C21 (configuration not stated) | inactive
22 | COc1ccc2c(c1OC)C(=O)N1c3ccccc3C(=O)N(Cc3ccccn3)C21 (configuration not stated) | inactive
23 | COc1ccc2c(c1OC)C(=O)N1c3ccccc3C(=O)N(Cc3ccc(C)cc3C)C21 (configuration not stated) | inactive
24 | CCOC(=O)c1cccc(NC(=O)c2cc(-c3cc(OC)c(OC)c(OC)c3)nc3ccc(Cl)cc23)c1 | inactive
25 | COc1ccc2nc(-c3cc(OC)c(OC)c(OC)c3)cc(C(=O)NCC(=O)Nc3ccc(C(C)=O)cc3)c2c1 | active
26 | COc1ccc2c(c1OC)C(=O)N1c3ccccc3C(=O)N(Cc3ccccc3Br)C21 (configuration not stated) | inactive
27 | CCOC(=O)c1cccc(NC(=O)CNC(=O)c2cc(-c3cc(OC)c(OC)c(OC)c3)nc3c(Cl)cccc23)c1 | inactive
28 | CCOC(=O)c1ccc(NC(=O)c2cc(-c3cc(OC)c(OC)c(OC)c3)nc3ccccc23)cc1 | inactive
29 | COC(=O)CNC(=O)c1cc(-c2cc(OC)c(OC)c(OC)c2)nc2ccccc12 | inactive
30 | CCOC(=O)c1cccc(NC(=O)CNC(=O)c2cc(-c3cc(OC)c(OC)c(OC)c3)nc3ccc(C)cc23)c1 | active
31 | COc1cc(-c2cc(C(=O)NCC(=O)Nc3cccc(C(C)=O)c3)c3cc(C)ccc3n2)cc(OC)c1OC | inactive
32 | COc1ccc2c(c1OC)C(=O)N1c3ccccc3C(=O)N(Cc3cccc(F)c3)C21 (configuration not stated) | inactive
